These results are taken from PubChem BioAssay (NCI).

Common to all, as to experiment: NCI-60 one-dose screen, 48 h (100 = growth as untreated, 0 = no growth, -100 = all killed)
Conditions in all cases: 10 µM

The subject of test [1] is SK-MEL-2 melanoma.
Test [2] deals with EKVX NSCLC.
Test [3] deals with SN12C renal.
In test [4] the test system is UO-31 renal.
For test [5], the system named is ACHN renal.
Test [6] relates to CAKI-1 renal.
Test [7] concerns CCRF-CEM leukemia.
The subject of test [8] is MOLT-4 leukemia.
Test [9] deals with A498 renal.
In test [10] the test system is TK-10 renal.

The structures appear in SMILES notation. Compounds without any hit were thinned out: in the full panel of roughly 83,000, 20% have a hit.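 48-hour exposure, single concentration, 96-well plates; percent growth endpoint where 0 means no net growth. Active: below 10.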 A number with no mark means an inactive call. Calls of active or inactive are those of the source.

`COc1cc2cc(Oc3ccc(NC(=O)c4cccc(C(F)(F)F)c4)cc3)c(C)nc2cc1OC`: the growth is 38.8% in test [1]; 18.6% in test [2]; 36.9% in [3]; 22.8% in [4]; 33.9% in test [5]; 13.3% in test [6]. For the same compound, the growth in test [7] is 25.9%; in test [8], 28.4%.

`COc1ccc(C2CC(c3cc(OC)c(OC)c(OC)c3)=NN2)cc1` (configuration not stated): the growth in test [1] is 87.6%; in [2], 91.2%; in [3] it was 94.5%; in test [4], 62.7%; in test [5] it was 99%; in test [9], 87.4%. In addition, the growth in [7] was 57.3%; in test [8], 73.4%.

In the case of `O=S(=O)(Oc1ccc(-c2ccc3sccc3c2)cc1)c1ccccc1`, the growth in test [1] was 111%; in [2] it was 95.8%; in [3], 97.7%; in [10], 99.8%; in [5], 112%; in test [6], 87%. The growth in test [9] was 89.2%; in test [7] it was 98.9%; in test [8] it was 91.7%.

As to `COc1ccc(-c2n[nH]nc2-c2cc(OC)c(OC)c(OC)c2)cc1`, the growth in test [1] is 21.2%; in [2], 54.4%; in test [3] it was 25%; in test [4], 44.3%; in [5] it was 41.2%; in test [6], 27.6%. Further, the growth in [9] is -12.9% (active); in [7], 9.31% (active); in [8], 6.91% (active).

As to `COc1cc(/C=C2\CCCC3C2=Nc2ccccc2NC3c2cc(OC)c(OC)c(OC)c2)cc(OC)c1OC` (configuration not stated), the growth in test [1] was 17.9%; in [2], 59.8%; in test [3] it was -4.27% (active); in test [4] it was 5.57% (active); in test [5], -23% (active); in test [9] it was -22.4% (active). The growth in test [7] was 4.32% (active); in test [8] it was 0.606% (active).

As to `CC(=O)COc1ccc(Cl)cc1Cl`, the growth in test [1] was 113%; in test [2], 93%; in test [3], 95.3%; in test [10], 105%; in test [5] it was 116%; in test [6], 107%. Besides, the growth in [9] was 82.9%.

With `COc1cc2c(Nc3ccc(-c4ccc(N)cc4)cc3)ncnc2c(OC)c1OC`, the growth is 18.5% in test [1]; 59.2% in test [2]; 62.2% in test [3]; 22.7% in test [4]; 32.1% in [5]; 3.89% (active) in test [6]. Moreover, the growth in test [9] is 43.4%; in [7] it was 23.3%; in test [8], 19.8%.

Regarding `COc1cc2cc(Oc3ccc(NC(=O)Nc4cccc(C(F)(F)F)c4)cc3)c(C)nc2cc1OC`, the growth was -35.8% (active) in [1]; 15.4% in test [2]; 17.2% in test [3]; 11.3% in test [4]; 11.2% in test [5]; 9.13% (active) in [6]. For the same compound, the growth is 21.7% in test [9], 6.41% (active) in test [7] and 0.812% (active) in test [8].

In the case of `COc1ccccc1N1CCCSC1=Nc1ccccc1`, the growth in test [1] is 121%; in test [2] it was 110%; in test [3], 91.6%; in [4] it was 81.2%; in test [5], 114%; in test [9], 99.8%. The results for the growth in test [7] and in [8] were 67.6% and 62.1%, respectively.

On to `COc1cc2c(Nc3ccc(S(N)(=O)=O)cc3)ncnc2c(OC)c1OC`, for which the growth in test [1] is 92.4%; in test [2] it was 100%; in test [3] it was 93.5%; in test [4] it was 67.3%; in test [5], 99.4%; in test [6] it was 92%. For the same compound, the growth was 103% in test [9], 92.5% in test [7] and 97.3% in [8].

As for `COc1cccc(C2C(C#N)=C(N)Oc3cc(N)ccc32)c1` (configuration not stated), the growth in test [1] was 24.5%; in test [2], 55.7%; in test [3], 36.3%; in test [4], 49.7%; in [5], 55.4%; in test [6] it was 31.9%. Besides, the growth in test [7] was 11.4%; in test [8] it was 28.9%.

On to `N#Cc1cnn(C(=O)c2nn(-c3ccc(Cl)cc3)cc2O)c1N`, for which the growth was 1.93% (active) in test [1]; 1.5% (active) in test [2]; 26.5% in test [3]; -3.61% (active) in test [4]; 11.4% in test [5]; -34.4% (active) in [6]. The growth in test [9] was 48.6%; in test [7], -10.1% (active); in [8], -14.4% (active).

For the compound `O=C(N/N=C/c1ccc(Cl)cc1)c1ccccc1Nc1cccc(C(F)(F)F)c1`, the growth in test [1] was 70.6%; in test [2], 66.6%; in test [3], 91.3%; in [4] it was 40.8%; in [5] it was 102%; in test [6], 86%. Moreover, the figures for the growth in test [9], in [7] and in test [8] were -13.2% (active), 69.7% and 74.2%, respectively.

`COc1ccc(/C=C2\CCCC3C2=Nc2ccccc2NC3c2ccc(OC)cc2)cc1` (configuration not stated): the growth was 92% in test [1]; 87.5% in [2]; 85.5% in test [3]; 74.1% in test [4]; 113% in [5]; 77.3% in test [9]. The growth in [7] was 80.4%; in [8], 72%.

On to `CN(C)CCOc1ccc(-c2nc3sccn3c2-c2ccnc(S(C)(=O)=O)n2)cc1`, for which the growth in test [1] is 111%; in test [2], 102%; in test [3], 101%; in test [4] it was 97.1%; in [5], 106%; in [6] it was 98.8%. The growth is 96.3% in test [9], 91% in test [7] and 109% in test [8].
